Measured values published in PubChem BioAssay.
A number with no mark means an inactive call. The rule behind the calls is not given here.

The molecules below were run against Pantothenate synthetase (Mycobacterium tuberculosis (strain ATCC 25618 / H37Rv)) (UniProt P9WIL5) (assay: Recombinant Mtb pantothenate synthetase (PanC) inhibitors, coupled enzyme, confirmatory (AID 375;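 note: 0% = full reaction with vehicle and 100% = no enzyme background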)). Conditions: coupled enzyme assay; at 10 µM, hits give high values.
Pantothenate synthetase (Mycobacterium tuberculosis (strain ATCC 25618 / H37Rv)), sequence (P9WIL5 whole entry, looked up): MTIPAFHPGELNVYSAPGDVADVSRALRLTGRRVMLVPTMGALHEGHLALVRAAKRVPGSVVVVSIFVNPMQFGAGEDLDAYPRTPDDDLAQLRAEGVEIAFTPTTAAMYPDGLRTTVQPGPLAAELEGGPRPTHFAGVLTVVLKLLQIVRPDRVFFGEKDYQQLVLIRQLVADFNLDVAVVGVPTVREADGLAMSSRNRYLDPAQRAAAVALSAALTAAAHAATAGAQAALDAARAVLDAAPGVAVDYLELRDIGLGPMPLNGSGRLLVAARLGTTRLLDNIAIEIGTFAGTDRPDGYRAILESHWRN

| Compound | inhibition |
| --- | --- |
| COc1ccc(C2C(=O)N(C3CCCCC3)CC(=O)N2Cc2ccco2)cc1 (stereo not given) | 6% |
| CCn1cc(C(=O)NCC2CCCO2)c(=O)c2cc(S(=O)(=O)N(C)C)ccc21 (stereo not given) | 0% |
| O=C(CSc1nnc(-c2ccccc2)o1)N1CCN(c2ccccc2)CC1 | 0% |
| Cc1c(C)c2ccc(OC3CCCCC3=O)cc2oc1=O (stereo not given) | 2% |
| Cc1ccc(NC2=NC(c3ccccc3)n3c(nc(C)cc3=O)N2)cc1 (stereo not given) | 13% |
| CCCC(=O)Nc1ccccc1NC(=O)CCC | 0% |
| O=C1CCCN1CCCNc1ncnc2c1[nH]c1ccc(Cl)cc12 | 9% |
| Cn1nnnc1SCC(=O)NCc1ccco1 | 5% |
| Cc1ccc(OCCN2CCN(C(=O)CCC(=O)Nc3nnc(C)s3)CC2)cc1 | 1% |
| O=C1c2ccccc2C(Nc2ccc3c(c2)OCO3)N1Cc1ccc2c(c1)OCO2 (stereo not given) | 0% |
| COCCN(C(=O)CNC(=O)c1ccco1)C(C(=O)NC1CCCCC1)c1cccc(OC)c1 (stereo not given) | 0% |
| CCOc1cccc(C(=O)N(Cc2ccc(F)cc2)C2CCS(=O)(=O)C2)c1 (stereo not given) | 3% |
| CC(CN1CCOCC1)(NS(=O)(=O)c1ccccc1)c1ccccc1 (stereo not given) | 1% |
| COc1ccc(N2CCC(CNS(=O)(=O)c3cccc(C(F)(F)F)c3)C2)cc1 (stereo not given) | 5% |
| COC(=O)Nc1ccc(S(=O)(=O)N(C)CC(F)(F)C(F)F)cc1 | 6% |
| CC(=O)O[C@]1(C(C)=O)CC[C@H]2[C@@H]3C=C(C)C4=CC(=O)CC[C@]4(C)[C@H]3CC[C@@]21C | 0% |
| Cc1ccc(C(c2nnnn2CCC(C)C)N2CCN(C)CC2)cc1 (stereo not given) | 2% |
| O=C(Nc1ccc2c(c1)OCCO2)NC1CCCCC1 | 0% |
| CCOc1ccccc1OCC(=O)NCc1ccco1 | 0% |
| O=C(NCc1ccccn1)c1ccc2nc(-c3ccco3)c(-c3ccco3)nc2c1 | 1% |

| Compound | inhibition |
| --- | --- |
| O=C(Cc1cccs1)NCc1ccc(F)cc1 | 0% |
| Cc1cccc(-n2c(O)c(C=Nc3ccccc3N)c(=O)[nH]c2=O)c1 | 0% |
| COc1ccc(C2CC(c3ccco3)n3ncnc3N2)cc1 (stereo not given) | 4% |
| CC(C)Oc1ccc(C2C(C(=O)c3ccco3)=C(O)C(=O)N2CCCN(C)C)cc1 (stereo not given) | 0% |
| CCOC(=O)C1CCCN(C(=O)c2cc3c(-c4cccc(OC)c4)nn(C)c3s2)C1 (stereo not given) | 0% |
| COc1ccc(NC(=O)N2CCC(O)(c3cccnc3)CC2)c(OC)c1 | 3% |
| COc1ccc(NC(=O)N2CCN(c3nc(-c4cccc(OC)c4)cs3)CC2)cc1 | 0% |
| Cc1ccc(OCc2nnc(SCC(=O)N3CCOCC3)n2C)cc1 | 0% |
| O=C(Cn1cnc2c(cnn2-c2ccc(F)cc2)c1=O)N1CCN(c2ccccc2)CC1 | 0% |
| Cc1ccc(Cl)c(Nc2ccccc2C(=O)O)c1Cl | 0% |
| O=C(NCc1ccco1)C1CCN(S(=O)(=O)N2CCC3(CC2)OCCO3)CC1 | 0% |
| CCn1c(SCC(=O)Nc2ccccc2N2CCCCC2)nc2c1c(=O)n(C)c(=O)n2C | 2% |
| Cc1ccc(S(=O)(=O)N2CCN(c3nc(C(C)C)c4c(c3C#N)CC(C)(C)OC4)CC2)cc1 | 0% |
| O=C(COC(=O)c1ccccc1C(=O)c1ccccc1)c1ccco1 | 0% |
| COc1ccccc1Oc1ccc(S(=O)(=O)N2CCOCC2)cc1S(=O)(=O)N1CCOCC1 | 0% |
| Cc1ccccc1Nc1cc2ccccc2c(=O)[nH]1 | 2% |
| O=C(NS(=O)(=O)c1ccc(NC(=O)C2CCCO2)cc1)c1ccccc1 (stereo not given) | 0% |
| O=C(/C=N/O)NCc1ccncc1 | 1% |
| CCN(CC)CCCNC(=O)c1cn(C)c2ccc(S(=O)(=O)N(C)C)cc2c1=O | 10% |
| COc1ccc(NC(=O)CSc2nnc(-c3ccncc3)n2CC2CCCO2)c(OC)c1 (stereo not given) | 4% |
